# Results as given in PubChem BioAssay (NCI).
# Compounds without any hit were thinned out: in the full panel of roughly 83,000, 20% have a hit.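 Interpretation: 100, growth as untreated; towards 0, rising growth inhibition; 0, no net growth; 0 to -100, cell death. Compounds scoring below 10 were considered active.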 Values without a mark were called inactive. Active and inactive are the calls of the source.
# Key:
# Assay in all cases: NCI-60 one-dose screen, 48 h (100 = growth as untreated, 0 = no growth, -100 = all killed)
# Settings in all cases: 10 µM unless noted
# [1] = system: HCT-15 colon
# [2] = system: HT29 colon
# [3] = system: SNB-75 CNS
# [4] = system: SNB-19 CNS
# [5] = system: U251 CNS
# [6] = system: PC-3 prostate
# [7] = system: SK-MEL-5 melanoma
# [8] = system: UACC-62 melanoma
# [9] = system: LOX IMVI melanoma
# [10] = system: SK-MEL-28 melanoma
# [11] = system: SK-MEL-2 melanoma
# [12] = system: EKVX NSCLC
# [13] = system: SN12C renal
# [14] = system: UO-31 renal
# [15] = system: TK-10 renal
# [16] = system: ACHN renal
# [17] = system: CAKI-1 renal
# [18] = system: A498 renal
# [19] = system: CCRF-CEM leukemia
# [20] = system: MOLT-4 leukemia
SMILES,growth [1],growth [2],growth [3],growth [4],growth [5],growth [6],growth [7],growth [8],growth [9],growth [10],growth [11],growth [12],growth [13],growth [14],growth [15],growth [16],growth [17],growth [18],growth [19],growth [20]
COc1cc(C(=O)c2cnc(-c3cccc4[nH]ccc34)[nH]2)cc(OC)c1OC,17.8%,7.58% (active),30.5%,40.3%,20.2%,22.4%,-23.6% (active),39.3%,28.1%,55.1%,39.9%,42.4%,31.1%,26.7%,63.4%,30.2%,16.7%,-15.9% (active),10.3%,14.2%
COc1ccc2c(c1)c(-c1ccc(-c3cn(C)c4ccc(OC)cc34)o1)cn2C,56.2%,72.7%,71.4%,33.3%,15%,3% (active),-2.83% (active),12.4%,53.2%,83.6%,45%,46.1%,75.8%,-8.28% (active),83.3%,36.3%,37.2%,85.3%,61.8%,63.5%
Fc1cc(-c2nnc3sc(-c4ccc(Cl)cc4Cl)nn23)c(Cl)cc1Cl,90.7%,72.1%,49.1%,79.5%,75.5%,94.4%,67.4%,92.3%,96.2%,69.3%,94.7%,73.3%,82.8%,73%,109%,73.7%,86.5%,109%,-78.6% (active),134%
Cc1cc(=O)[nH]c(=O)n1Cc1cn(-c2c3ccccc3nc3ccccc23)nn1,79.2%,113%,103%,87.3%,88.3%,97.3%,78.9%,85.2%,15.2%,75.6%,107%,103%,88.7%,82.6%,96.1%,87.4%,91%,101%,64.7%,48.5%
NCCCNc1nc2ccccc2c2c(=O)c3cccc(F)c3sc12,9.25% (active),-14.1% (active),42.7%,44%,28.5%,48.5%,72.9%,75.9%,-96.8% (active),85.1%,94.6%,60.4%,43.4%,16.4%,54.2%,8.21% (active),1.7% (active),29.4%,9.26% (active),-14.7% (active)
Cc1c(C(=O)N[C@@H](Cc2ccccc2)C(=O)C(=O)NCc2ccc(F)cc2)[nH]c2ccccc2c1=O,96.2%,101%,88.5%,96.9%,101%,86.5%,98.7%,91.7%,99.9%,100%,108%,85.3%,78.9%,106%,107%,97.8%,96.9%,75.8%,103%,87.5%
CCCCNC(=O)Oc1ccc(/C(=C(\C)c2ccc(Cl)cc2)c2ccc(OCCN3CCCCC3)cc2)cc1,23.8%,10.9%,80.3%,93.5%,59.3%,63.8%,74.2%,83%,79.8%,80.1%,98.6%,76.9%,80.5%,58.8%,87%,94%,92.5%,85.2%,72.7%,65.5%
C/C(=C\C(=O)c1ccc(Cl)cc1)c1ccc(Cl)cc1,44.6%,109%,92.8%,99.9%,100%,87.8%,94.1%,92.8%,100%,111%,98%,79%,103%,59.3%,74.7%,98.3%,87.8%,104%,88.4%,92.6%
COc1ccc(C2CC(c3ccc(Nc4ccnc5cc(Cl)ccc45)cc3)=NN2C=O)cc1 (stereo not given),23.6%,33.2%,77.1%,81.5%,63.4%,72.3%,41.2%,54.5%,20%,74.9%,92.5%,68.2%,64.4%,43.2%,91.2%,48.5%,59.2%,101%,14%,25.8%
CCOC(=O)c1sc2ncc(-c3ccc(C)cc3)n2c1C,90.1%,93.1%,74.7%,94.5%,96.2%,81%,95.1%,72.6%,85.2%,102%,101%,88.4%,86.6%,78.2%,147%,84%,88.1%,104%,89.5%,90.1%
O=C(Nc1ccc(I)cc1F)c1cc(I)ccc1O,4.84% (active),78.7%,1.71% (active),17.5%,16.1%,7.79% (active),-95.8% (active),-24.1% (active),8.01% (active),5.11% (active),-19.3% (active),6.21% (active),-10.4% (active),-9.71% (active),14.7%,-5.98% (active),3.29% (active),-49.1% (active),15.3%,-10% (active)
CCCCNC(=O)Oc1ccc(/C(=C(\C)c2ccc(Cl)cc2)c2ccc(OCCN(CC)CC)cc2)cc1,19.5%,-10.2% (active),64.9%,86%,50.7%,60.9%,78.4%,74.6%,71.5%,74.9%,117%,75%,75.4%,47.8%,88.6%,93.7%,81.4%,71%,64.4%,58.4%
COc1c(B(O)O)cc(C)cc1-c1nc2ccc3[nH]ncc3c2c2c1CCCC2,21.6%,38.6%,-34.4% (active),74%,60.6%,61.9%,80.4%,69.5%,30.7%,93.8%,102%,54.2%,52%,23.5%,19.7%,57%,-31.8% (active),49.2%,35.1%,19.7%
Fc1cc2c(cc1Cl)N(c1ncnc3ccc(-c4cnc5cnccn45)cc13)CC2,99.1%,87.9%,69.2%,86.2%,91.1%,81.9%,95.3%,80.5%,91%,97.1%,102%,63.4%,79.3%,42.1%,96.9%,60.4%,62.8%,45.6%,108%,98.9%
COc1ccc(C2NC(=O)C(C#N)c3c2sc2c(F)cccc32)c(OC)c1 (stereo not given),36.3%,66.1%,-5.26% (active),44.2%,39.3%,56.8%,81.8%,42.3%,39.7%,55.1%,65.1%,79.8%,73.8%,34%,90.1%,37.5%,21.4%,25.2%,71.9%,71.4%
CCOC(=O)c1cn2ncnc(Oc3ccc(NC(=O)NCCN4CCN(C)CC4)c(Cl)c3)c2c1C,39.6%,19.7%,86.3%,87.7%,63.3%,50.5%,47.6%,34%,66.2%,13.3%,91.9%,66.3%,65%,61.7%,97.5%,80%,76.3%,77.9%,44.3%,57.2%

SMILES,growth [1],growth [2],growth [3],growth [4],growth [5],growth [6],growth [7],growth [8],growth [9],growth [10],growth [11],growth [12],growth [13],growth [14],growth [15],growth [16],growth [17],growth [18],growth [19],growth [20]
O=[N+]([O-])c1ccccc1NCSc1ccc(Cl)cc1,89.7%,108%,87.3%,103%,85.8%,56.2%,99.9%,89.2%,52.7%,107%,114%,104%,72%,68.3%,101%,104%,95.3%,86%,25%,49.7%
Cc1nc2ccccc2c(/C=C/c2ccc(Cl)cc2)c1C(=O)/C=C/c1ccc(C(F)(F)F)cc1,-31.6% (active),3.52% (active),-79.6% (active),-80.4% (active),-84.5% (active),-52.3% (active),-94.6% (active),-59.3% (active),-89% (active),-69.7% (active),-31.9% (active),-60.1% (active),-70.7% (active),-100% (active),-82.8% (active),-100% (active),-95.4% (active),-89.5% (active),8.6% (active),0.0825% (active)
O=c1c2cc(F)ccc2sc2c(N3CCNCC3)nc3ccccc3c12,-40.7% (active),-37.7% (active),70.2%,65.3%,-24.2% (active),48.7%,76.8%,59.5%,-99.1% (active),57.7%,103%,72.5%,61.7%,28.8%,58.8%,7.74% (active),-48.4% (active),30.3%,-27.5% (active),-33.5% (active)
C=C1C(=O)O[C@H]2[C@H]1CC/C(COC(=O)NCCOCCOCC(=O)Nc1ccc(OC)c(C(N)=O)c1O)=C\CC[C@@]1(C)O[C@@H]21,85.4%,37.2%,80.1%,77.8%,70.5%,51.4%,84.9%,44.4%,57.2%,47.1%,72.5%,84.1%,66%,74.9%,45.5%,40.8%,82%,92.5%,-4.37% (active),17%
Cc1ccc(-c2cnc3sc(C(=O)NCCc4ccccc4)c(C)n23)cc1,97.9%,113%,79.3%,92.1%,95%,81.7%,99.7%,85.9%,84.4%,104%,108%,86.8%,93.2%,75.1%,139%,94.2%,94.1%,101%,64.7%,87%
COc1ccc(-c2cnc3ccccc3n2)cc1,99.9%,118%,72.4%,93.6%,86.3%,98%,101%,91.6%,101%,104%,112%,88.2%,93.7%,81.9%,91.3%,97.9%,84.4%,95%,97.4%,103%
CCCCC1CCCC12NC(=O)NC2=O (stereo not given),103%,110%,107%,104%,99.5%,95%,117%,93.8%,88.9%,113%,100%,107%,96%,85.1%,92.7%,99.4%,107%,98.3%,101%,122%
CCOC(=O)c1[nH]c(C)c(C(=O)OCc2ccccc2C#N)c1C,60.8%,35.1%,0.16% (active),97.1%,50.9%,80.3%,60.3%,73.6%,63.1%,87.1%,82.3%,114%,95%,88.3%,90.9%,87.4%,82.1%,79.3%,92.4%,78.8%
Cc1nc2cnc(N)c(C#Cc3cncc(C(=O)Nc4ccc(CN5CCN(C)CC5)c(C(F)(F)F)c4)c3)c2nc1C,2.84% (active),7.18% (active),-5.44% (active),48.2%,42.1%,29%,26.6%,-19.7% (active),-88.8% (active),-26.8% (active),-33.9% (active),7.92% (active),9.49% (active),2.11% (active),4.77% (active),0.0511% (active),-36.4% (active),-81% (active),13.7%,8.72% (active)
N[C@@H](Cc1ccccc1)[C@@H](O)C(=O)NCc1ccc(F)cc1,103%,110%,90.1%,97.6%,104%,106%,102%,94.5%,105%,108%,117%,103%,93.4%,90.8%,105%,108%,91.3%,96.2%,111%,109%
CC(=O)O.CN1[CH-]N(Cc2ccc(C#N)cc2)c2ccccc21.[Ag+],102%,94.7%,94.7%,109%,97.4%,91.1%,41.7%,112%,91.8%,95.3%,89.8%,108%,111%,97.4%,103%,106%,104%,99.7%,24.7%,90.1%
O=C(Nc1ccc(Br)cc1F)c1cc(Br)ccc1O,4.49% (active),59.3%,1.84% (active),19.6%,13.8%,11.9%,-93.7% (active),-31.4% (active),6.99% (active),8.29% (active),-25.4% (active),9.76% (active),-10.9% (active),-11% (active),15.3%,-0.439% (active),2.12% (active),-42% (active),20.9%,1.26% (active)
Cc1nc(NC(=O)COc2ccc(/C=C3\Cc4ccc(Cl)cc4C3=O)cc2)sc1C,104%,114%,108%,106%,99.4%,91.9%,111%,98.8%,72.7%,132%,97.4%,103%,103%,-88.5% (active),310%,93.7%,86.1%,139%,100%,83.1%
CN1CCN(c2ccc(-c3cc4c(Nc5ccc(F)c(Cl)c5)ncnn4c3)cn2)CC1,7.04% (active),16.1%,72%,96.2%,82.5%,94.2%,100%,106%,85.2%,87.6%,109%,100%,90.5%,88.2%,76.7%,82.6%,96.3%,86.7%,42.9%,93.6%
Cc1cc(-c2cc(C)c(N)cc2C)c(C)cc1N,73%,99%,101%,85.2%,71.8%,80.5%,81.6%,75.8%,75.6%,89.3%,90.5%,115%,89.9%,78.7%,101%,92.8%,87.3%,105%,89.8%,100%
